Results as given in the supplement of paper PMC11732987, “Enantioselective OTUD7B fragment discovery through chemoproteomics screening and high-throughput optimisation” (Communications Chemistry, 2025).
Values without a mark were called inactive.

Tests used:
Experiment in all cases: log2 ratio of Biotin-Ahx-Ub-VS probe labelling (fragment/DMSO); higher = less target engagement (more negative = stronger competition), active = hit call of the paper (q ≤ 0.05, log2 ratio ≤ -1)
Conditions in all cases: compound concentration: 200 uM; treatment time: 3 h
OTUD6B = target: T1, OTUD6B (UniProt Q8N6M0)
T1 sequence (whole entry): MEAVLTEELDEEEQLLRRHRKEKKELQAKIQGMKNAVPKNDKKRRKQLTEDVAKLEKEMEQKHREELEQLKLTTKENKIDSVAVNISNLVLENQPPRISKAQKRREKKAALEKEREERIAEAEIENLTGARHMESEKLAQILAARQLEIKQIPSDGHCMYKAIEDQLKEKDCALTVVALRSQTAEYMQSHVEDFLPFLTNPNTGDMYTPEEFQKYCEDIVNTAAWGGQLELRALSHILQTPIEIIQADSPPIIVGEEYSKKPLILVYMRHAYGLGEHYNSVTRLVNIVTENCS
How it was run: (§1)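 Labelling with Biotin-Ahx-Ub-VS (0.5 µM final, 1 h) followed a 3 h triplicate treatment of HEK293T lysate (495 µg per sample, Tris/CHAPS/IGEPAL buffer with protease inhibitors) with fragment at 200 µM or vehicle. Labelled DUBs were NeutrAvidin-enriched, digested with LysC and trypsin, and run by diaPASEF LC-MS/MS. The values, average log2 fragment/vehicle ratios by unpaired t-test, come from global-median-normalised Spectronaut label-free quantities. Proteins with ≥2 unique peptides were used.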

OTUD7B = target: T2, OTUD7B (UniProt Q6GQQ9)
T2 sequence (whole entry): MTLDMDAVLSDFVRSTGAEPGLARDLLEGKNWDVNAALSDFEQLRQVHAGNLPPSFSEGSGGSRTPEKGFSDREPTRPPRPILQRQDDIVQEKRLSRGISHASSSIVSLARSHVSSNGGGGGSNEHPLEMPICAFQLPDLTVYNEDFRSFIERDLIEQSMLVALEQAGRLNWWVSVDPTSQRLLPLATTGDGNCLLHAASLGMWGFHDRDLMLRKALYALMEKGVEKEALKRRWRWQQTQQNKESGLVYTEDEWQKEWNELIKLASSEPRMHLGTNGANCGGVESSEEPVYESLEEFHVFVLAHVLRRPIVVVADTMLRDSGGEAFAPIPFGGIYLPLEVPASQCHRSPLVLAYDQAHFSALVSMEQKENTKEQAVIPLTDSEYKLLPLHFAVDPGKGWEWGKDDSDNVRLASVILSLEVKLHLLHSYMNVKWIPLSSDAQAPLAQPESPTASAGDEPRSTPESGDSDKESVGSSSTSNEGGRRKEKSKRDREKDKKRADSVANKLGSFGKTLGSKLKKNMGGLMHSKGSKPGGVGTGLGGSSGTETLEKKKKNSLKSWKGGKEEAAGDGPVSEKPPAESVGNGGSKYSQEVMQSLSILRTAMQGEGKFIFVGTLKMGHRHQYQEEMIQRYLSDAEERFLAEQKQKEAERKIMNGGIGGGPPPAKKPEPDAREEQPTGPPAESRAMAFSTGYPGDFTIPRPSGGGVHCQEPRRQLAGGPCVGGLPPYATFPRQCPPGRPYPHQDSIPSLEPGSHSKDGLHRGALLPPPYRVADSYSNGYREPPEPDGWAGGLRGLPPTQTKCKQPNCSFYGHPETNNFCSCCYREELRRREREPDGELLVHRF
How it was run: as §1

PRPF8 = PRPF8 (UniProt Q6P2Q9)
How it was run: as §1

PSMD7 = target: T3, PSMD7 (UniProt P51665)
T3 sequence (whole entry): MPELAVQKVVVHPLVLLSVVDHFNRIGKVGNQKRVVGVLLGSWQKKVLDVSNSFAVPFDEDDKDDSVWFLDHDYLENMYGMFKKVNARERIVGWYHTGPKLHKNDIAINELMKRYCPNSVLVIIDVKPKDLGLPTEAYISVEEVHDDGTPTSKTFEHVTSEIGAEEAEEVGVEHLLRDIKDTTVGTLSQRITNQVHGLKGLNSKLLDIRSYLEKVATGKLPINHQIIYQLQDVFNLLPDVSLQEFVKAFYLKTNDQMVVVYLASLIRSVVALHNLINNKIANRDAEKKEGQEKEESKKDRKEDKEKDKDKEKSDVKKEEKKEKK
How it was run: as §1

UCHL1 = UCHL1 (UniProt P09936)
How it was run: as §1

UCHL3 = target: T4, UCHL3 (UniProt P15374)
T4 sequence (whole entry): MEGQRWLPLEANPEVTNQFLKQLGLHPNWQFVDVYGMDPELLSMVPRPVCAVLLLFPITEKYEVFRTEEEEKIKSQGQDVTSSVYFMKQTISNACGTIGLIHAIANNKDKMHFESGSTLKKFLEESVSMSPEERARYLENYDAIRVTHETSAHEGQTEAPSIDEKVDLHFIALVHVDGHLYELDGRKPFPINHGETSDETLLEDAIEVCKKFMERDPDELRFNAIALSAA
How it was run: as §1

UCHL5 = target: T5, UCHL5 (UniProt Q9Y5K5)
T5 sequence (whole entry): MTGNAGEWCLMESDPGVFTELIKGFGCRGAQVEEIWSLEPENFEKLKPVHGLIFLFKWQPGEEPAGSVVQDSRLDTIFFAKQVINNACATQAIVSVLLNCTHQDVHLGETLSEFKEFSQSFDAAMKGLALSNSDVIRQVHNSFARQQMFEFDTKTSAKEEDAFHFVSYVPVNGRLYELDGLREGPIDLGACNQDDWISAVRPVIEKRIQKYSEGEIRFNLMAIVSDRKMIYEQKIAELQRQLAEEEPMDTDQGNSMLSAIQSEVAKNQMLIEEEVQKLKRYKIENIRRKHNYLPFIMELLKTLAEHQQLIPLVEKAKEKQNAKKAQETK
How it was run: as §1

USP10 = USP10 (UniProt Q14694)
How it was run: as §1

USP15 = target: T6, USP15 (UniProt Q9Y4E8)
T6 sequence (whole entry): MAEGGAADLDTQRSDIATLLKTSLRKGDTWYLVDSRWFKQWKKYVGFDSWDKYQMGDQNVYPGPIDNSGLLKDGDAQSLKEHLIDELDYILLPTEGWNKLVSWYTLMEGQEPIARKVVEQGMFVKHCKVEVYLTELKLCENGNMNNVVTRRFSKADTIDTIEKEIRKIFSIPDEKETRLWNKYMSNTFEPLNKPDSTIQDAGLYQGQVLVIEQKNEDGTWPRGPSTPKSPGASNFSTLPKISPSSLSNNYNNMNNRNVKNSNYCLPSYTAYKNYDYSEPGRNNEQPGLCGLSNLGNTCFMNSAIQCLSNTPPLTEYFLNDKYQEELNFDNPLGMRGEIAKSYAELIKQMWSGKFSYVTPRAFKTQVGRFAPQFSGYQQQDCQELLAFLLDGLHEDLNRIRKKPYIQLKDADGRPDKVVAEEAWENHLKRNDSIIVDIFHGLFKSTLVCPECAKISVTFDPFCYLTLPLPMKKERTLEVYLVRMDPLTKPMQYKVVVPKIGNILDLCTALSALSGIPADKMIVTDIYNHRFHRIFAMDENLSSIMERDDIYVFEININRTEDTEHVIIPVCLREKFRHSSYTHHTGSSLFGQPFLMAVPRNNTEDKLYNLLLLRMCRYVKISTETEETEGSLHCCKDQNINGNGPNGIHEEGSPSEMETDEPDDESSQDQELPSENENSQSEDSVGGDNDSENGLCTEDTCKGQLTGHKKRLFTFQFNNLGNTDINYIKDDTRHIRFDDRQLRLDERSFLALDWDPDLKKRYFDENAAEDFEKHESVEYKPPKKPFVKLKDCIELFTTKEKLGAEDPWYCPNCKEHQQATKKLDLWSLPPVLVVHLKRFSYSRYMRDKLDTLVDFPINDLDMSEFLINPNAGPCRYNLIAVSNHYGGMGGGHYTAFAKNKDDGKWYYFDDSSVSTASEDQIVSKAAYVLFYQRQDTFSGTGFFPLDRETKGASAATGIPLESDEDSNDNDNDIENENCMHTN
How it was run: as §1

USP16 = USP16 (UniProt Q9Y5T5)
How it was run: as §1

Sequence of USP10 (Q14694 whole entry): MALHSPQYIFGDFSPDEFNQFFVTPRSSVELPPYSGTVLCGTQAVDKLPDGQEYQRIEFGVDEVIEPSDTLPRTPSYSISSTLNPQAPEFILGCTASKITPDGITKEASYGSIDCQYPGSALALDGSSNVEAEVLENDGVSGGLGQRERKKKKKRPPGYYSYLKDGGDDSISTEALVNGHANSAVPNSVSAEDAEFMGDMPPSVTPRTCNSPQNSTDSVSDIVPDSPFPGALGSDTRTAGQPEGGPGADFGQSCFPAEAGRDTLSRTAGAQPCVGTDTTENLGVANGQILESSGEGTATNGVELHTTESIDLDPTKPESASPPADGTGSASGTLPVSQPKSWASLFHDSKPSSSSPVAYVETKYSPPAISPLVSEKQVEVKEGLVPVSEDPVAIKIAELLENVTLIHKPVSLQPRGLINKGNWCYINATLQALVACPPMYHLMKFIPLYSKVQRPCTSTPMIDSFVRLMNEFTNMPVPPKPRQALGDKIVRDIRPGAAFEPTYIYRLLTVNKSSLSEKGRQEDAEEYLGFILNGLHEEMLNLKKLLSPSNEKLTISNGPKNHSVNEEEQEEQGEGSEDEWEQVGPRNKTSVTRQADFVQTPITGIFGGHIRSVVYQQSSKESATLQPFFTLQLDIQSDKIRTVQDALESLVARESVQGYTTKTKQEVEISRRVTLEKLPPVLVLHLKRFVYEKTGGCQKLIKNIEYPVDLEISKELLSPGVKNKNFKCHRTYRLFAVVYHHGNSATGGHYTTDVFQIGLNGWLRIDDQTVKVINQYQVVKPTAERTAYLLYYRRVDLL
Sequence of USP16 (Q9Y5T5 whole entry, looked up): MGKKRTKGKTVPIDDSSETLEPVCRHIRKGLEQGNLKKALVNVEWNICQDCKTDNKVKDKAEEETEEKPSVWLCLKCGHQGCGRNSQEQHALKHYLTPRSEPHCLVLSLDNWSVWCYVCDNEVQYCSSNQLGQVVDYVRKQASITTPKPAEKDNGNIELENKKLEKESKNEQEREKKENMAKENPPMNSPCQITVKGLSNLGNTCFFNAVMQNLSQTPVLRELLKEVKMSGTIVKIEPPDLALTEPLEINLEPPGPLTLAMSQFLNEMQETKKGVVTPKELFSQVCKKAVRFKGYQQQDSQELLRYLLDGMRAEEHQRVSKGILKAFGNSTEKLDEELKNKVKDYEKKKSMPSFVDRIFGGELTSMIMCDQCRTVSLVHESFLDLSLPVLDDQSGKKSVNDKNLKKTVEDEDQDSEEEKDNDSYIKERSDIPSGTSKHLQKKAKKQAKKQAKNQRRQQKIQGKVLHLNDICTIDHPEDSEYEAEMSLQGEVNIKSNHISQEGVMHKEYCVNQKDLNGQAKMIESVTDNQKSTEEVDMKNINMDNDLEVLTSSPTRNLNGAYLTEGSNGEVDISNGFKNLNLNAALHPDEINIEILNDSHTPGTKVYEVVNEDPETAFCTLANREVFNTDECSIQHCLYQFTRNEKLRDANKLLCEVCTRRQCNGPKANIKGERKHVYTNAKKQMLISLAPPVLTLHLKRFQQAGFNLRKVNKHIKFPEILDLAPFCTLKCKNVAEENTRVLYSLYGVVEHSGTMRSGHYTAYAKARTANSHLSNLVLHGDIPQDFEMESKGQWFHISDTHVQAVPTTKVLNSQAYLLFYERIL
Sequence of UCHL1 (P09936 whole entry, looked up): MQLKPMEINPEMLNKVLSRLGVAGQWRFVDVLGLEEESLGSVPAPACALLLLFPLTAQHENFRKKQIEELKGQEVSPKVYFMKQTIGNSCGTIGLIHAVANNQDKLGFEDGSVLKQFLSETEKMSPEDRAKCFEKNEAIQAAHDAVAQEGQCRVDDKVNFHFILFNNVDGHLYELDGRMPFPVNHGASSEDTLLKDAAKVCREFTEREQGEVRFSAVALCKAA

O=C(CCl)NCCC1COCCO1 (stereo not given)
log2 ratio of Biotin-Ahx-Ub-VS probe labelling (OTUD6B): -0.0161 | log2 ratio of Biotin-Ahx-Ub-VS probe labelling (OTUD7B): -0.0714 | log2 ratio of Biotin-Ahx-Ub-VS probe labelling (PRPF8): -0.0389 | log2 ratio of Biotin-Ahx-Ub-VS probe labelling (PSMD7): -0.237 | log2 ratio of Biotin-Ahx-Ub-VS probe labelling (UCHL1): -1.39 (active) | log2 ratio of Biotin-Ahx-Ub-VS probe labelling (UCHL3): 0.227 | log2 ratio of Biotin-Ahx-Ub-VS probe labelling (UCHL5): -0.221 | log2 ratio of Biotin-Ahx-Ub-VS probe labelling (USP10): -0.143 | log2 ratio of Biotin-Ahx-Ub-VS probe labelling (USP15): 0.0547 | log2 ratio of Biotin-Ahx-Ub-VS probe labelling (USP16): -0.519
